Reference: PubChem BioAssay AID1438 (Sanford-Burnham Center for Chemical Genomics, 2008)
Out of some 2,200 compounds screened, about 45 (2%) were called active. How the calls were made is not given here. Not all results are given here. Results with a measured potency or affinity are listed apart.

Target: Runt-related transcription factor 1 (Homo sapiens) + Core-binding factor subunit beta (Homo sapiens) (UniProt Q01196+Q13951)
Assay: Runt domain/CBFb-SMMHC interaction disruptors – biochemical, TR-FRET (AID 1438)
Settings: at 20 µM, active compounds read high

Chain of Runt-related transcription factor 1 (Homo sapiens) + Core-binding factor subunit beta (Homo sapiens) (Q01196 whole entry, looked up, the tested form may be a part): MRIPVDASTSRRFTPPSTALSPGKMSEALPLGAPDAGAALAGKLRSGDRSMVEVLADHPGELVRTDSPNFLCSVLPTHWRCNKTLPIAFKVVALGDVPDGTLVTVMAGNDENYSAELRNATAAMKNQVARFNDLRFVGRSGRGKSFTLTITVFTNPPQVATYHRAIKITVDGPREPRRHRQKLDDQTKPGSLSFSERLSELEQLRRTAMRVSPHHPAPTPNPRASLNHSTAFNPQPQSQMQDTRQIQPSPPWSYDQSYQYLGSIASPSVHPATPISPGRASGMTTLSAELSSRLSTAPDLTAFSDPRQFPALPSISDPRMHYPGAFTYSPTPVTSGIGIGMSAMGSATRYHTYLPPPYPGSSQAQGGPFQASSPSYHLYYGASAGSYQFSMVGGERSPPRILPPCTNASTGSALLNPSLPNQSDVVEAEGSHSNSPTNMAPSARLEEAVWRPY
Chain of Runt-related transcription factor 1 (Homo sapiens) + Core-binding factor subunit beta (Homo sapiens) (Q13951 whole entry, looked up, the tested form may be a part): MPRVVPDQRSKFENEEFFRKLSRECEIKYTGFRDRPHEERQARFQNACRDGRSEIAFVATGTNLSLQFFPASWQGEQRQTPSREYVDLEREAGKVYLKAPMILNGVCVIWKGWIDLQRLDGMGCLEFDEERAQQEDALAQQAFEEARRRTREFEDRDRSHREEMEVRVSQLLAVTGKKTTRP

| SMILES | inhibition |
| --- | --- |
| Cc1cc(O)ccc1N/C=C(\C#N)c1nc2ccccc2o1 | 8% (inactive) |
| CCn1c(=N)c(S(=O)(=O)c2ccccc2)cc2c(=O)n3ccccc3nc21 | -19.8% (inactive) |
| CSc1nc(NCCCO)c2c3c(sc2n1)CN(C)CC3 | -10.5% (inactive) |
| O=C(Cn1c2ccccc2c(=O)c2ccccc21)Nc1cccc(F)c1 | 39% (inactive) |
| COc1cc(/C=C/C(=O)OCC(=O)Nc2ccccc2Sc2ccc(Cl)cc2)ccc1O | 1.1% (inactive) |
| C=CCn1c(=N)c(C(=O)NCCCOC)cc2c(=O)n3cccc(C)c3nc21 | 2.9% (inactive) |
| COC(=O)C1C(O)CCC2CN3CCc4c([nH]c5ccccc45)C3CC21 (configuration not stated) | -11.7% (inactive) |
| CCN(CC)c1ccc(/C=N\NC(=O)c2cccc3cc[nH]c23)cc1 | 5.9% (inactive) |
| CCOC(=O)C1=C(O)/C(=C/c2cn(CC(=O)N3CCCC3)c3ccccc23)SC1=Nc1ccccc1 | 4% (inactive) |
| N#Cc1c(NC(=S)NC(=O)c2ccccc2)sc2c1CCN(CCc1ccccc1)C2 | 52% (active) |
| COc1ccc(C2c3ccc(O)cc3Oc3ncn(CC(C)C)c(=N)c32)cc1 (configuration not stated) | -6.8% (inactive) |
| COc1ccc(CCn2c(=N)c(C(=O)NCc3ccco3)cc3c(=O)n4cccc(C)c4nc32)cc1 | 21.9% (inactive) |
| O=C(O)c1cc2ccc3ccccc3c2oc1=O | 34.5% (inactive) |
| CCCN1C2CCCC1CC(NC(=S)Nc1ccc(OC)cc1)C2 (configuration not stated) | -12% (inactive) |
| CCOC(=O)c1cc2c(=O)n3ccccc3nc2n(CCCOC)c1=NC(=O)c1ccncc1 | 2.5% (inactive) |
| CCCN1CCc2c(sc(NC(=S)NC(=O)c3ccccc3)c2C#N)C1 | -14.1% (inactive) |
| Cc1ccc(C(=O)c2sc3nc4c(cc3c2N)CCC4)cc1 | 13.7% (inactive) |
| CCCOc1c(Br)cc(C2C3=C(CCCC3=O)N(CC)C3=C2C(=O)CCC3)cc1OC | -13.6% (inactive) |
| CCOC(=O)c1cc2c(=O)n3ccccc3nc2n(CC2CCCO2)c1=NC(=O)/C=C/c1ccccc1 (configuration not stated) | 3.6% (inactive) |

| SMILES | inhibition |
| --- | --- |
| O=C(Cn1c2ccccc2c(=O)c2ccccc21)Nc1ccccc1F | -15.4% (inactive) |
| CN(C)c1nc(-c2cccs2)cc(C(F)(F)F)c1C#N | -6.2% (inactive) |
| NS(=O)(=O)c1ccc(NC(=O)COC(=O)c2c3c(nc4ccccc24)/C(=C\c2ccc4c(c2)OCO4)CCC3)cc1 | -24.4% (inactive) |
| Cc1cccn2c(=O)c3cc(C#N)c(=NC(=O)c4ccco4)n(Cc4ccco4)c3nc12 | -9.7% (inactive) |
| N=c1c(C(=O)NCc2ccc(F)cc2)cc2c(=O)n3ccccc3nc2n1Cc1cccnc1 | 48.7% (inactive) |
| COc1ccc(/C=C2\CCc3c2nc2ccccc2c3C(=O)O)cc1OC | -11.1% (inactive) |
| O=C(Cc1nc2ccccc2s1)c1ccc(O)cc1O | 15.1% (inactive) |
| Cc1ccc(CNC(=O)c2cc3c(=O)n4ccccc4nc3n(CC3CCCO3)c2=N)cc1 (configuration not stated) | 36.3% (inactive) |
| CC1=CC(c2ccccc2)n2nc(NS(=O)(=O)c3ccc(C)cc3)nc2N1 (configuration not stated) | 49.9% (inactive) |
| CCN1/C(=C/C(=O)c2ccco2)Sc2ccccc21 | 15.1% (inactive) |
| CCOC(=O)c1cc2c(=O)n3ccccc3nc2n(Cc2ccccc2)c1=N | 41.8% (inactive) |
| NNc1nc2sc3c(c2c(=O)n1C1CCCCC1)CCN(Cc1ccccc1)C3 | -9.4% (inactive) |
| Cc1cc(C)cc(Oc2nc3ccccn3c(=O)c2/C=C(\C#N)C(=O)NC2CCS(=O)(=O)C2)c1 (configuration not stated) | -134% (inactive) |
| Cc1ccc(C2C=C(c3ccccc3)Nc3nc(N4C(=O)CCC4=O)nn32)cc1 (configuration not stated) | -11.2% (inactive) |
| CC(=O)N(C)/C=C1\Sc2ccccc2C1=O | 6.4% (inactive) |
| COc1ccc(-n2c(N)c(C(=O)NCc3ccco3)c3nc4ccccc4nc32)cc1 | 42.9% (inactive) |
| COCCCNC(=O)c1c(N)n(-c2ccc(S(N)(=O)=O)cc2)c2nc3ccccc3nc12 | 43.4% (inactive) |
| CCOc1ccc2nc(NCCNC(=S)NCCCN(C)C)c(C#N)cc2c1 | -5.8% (inactive) |
| CC(=O)N=c1c(C#N)cc2c(=O)n3cccc(C)c3nc2n1CCCOC(C)C | -10.3% (inactive) |

| SMILES | inhibition |
| --- | --- |
| CCCN1C2=C(C(=O)CCC2)C(c2ccc(O)c(Br)c2)C2=C1CCCC2=O | 24.4% (inactive) |
| CCOC(=O)c1c(NC(=O)C(F)(OC)C(F)(F)F)sc2c1CCN(C)C2 (configuration not stated) | -4.1% (inactive) |
| Cc1ccc(S(=O)(=O)c2cc3c(=O)n4cccc(C)c4nc3n(Cc3ccco3)c2=N)cc1C | 47.5% (inactive) |
| COc1cccc(C(=O)Nc2nc3c(s2)CN(C)CC3)c1 | -21% (inactive) |
| O=c1cc(-c2ccc(O)cc2)oc2cc(O)c(C3OC(CO)C(O)C(O)C3O)c(O)c12 (configuration not stated) | -6.5% (inactive) |
| CCOC(=O)c1cc2ccc(OC)cc2oc1=O | -9.7% (inactive) |
| O=c1c2ccccc2sn1-c1nccs1 | -7% (inactive) |
| O=c1oc2ccc3ccccc3c2cc1-c1nnc(-c2cccs2)o1 | 29.8% (inactive) |
| CCc1nnc(NC(=O)c2sc3nc4c(cc3c2N)CCCCCC4)s1 | 38.3% (inactive) |
| CCCCCCc1cc2cc(S(=O)(=O)c3ccc(Cl)cc3)c(=O)oc2cc1O | 12.2% (inactive) |
| COc1cc(N2C(=O)C=CC2=O)c(OC)cc1Cl | -8.5% (inactive) |
| Cc1cc(-c2nc3cccnc3s2)ccc1NS(=O)(=O)c1cccs1 | -9.2% (inactive) |
| CCOC(=O)c1cc2c(ccc3ccccc32)oc1=O | -0.5% (inactive) |
| Cc1ccc(-n2c(=O)c(C#N)cc3c(=O)n4cccc(C)c4nc32)cc1 | 48.6% (inactive) |
| CC(C)Cn1c(N)c(C(=O)NCc2cccs2)c2nc3ccccc3nc21 | 17% (inactive) |
| COCCCn1c(=NC(=O)c2ccncc2)c(C#N)cc2c(=O)n3cccc(C)c3nc21 | 14% (inactive) |
| COCCN1C=C(C(=O)OC)C(c2ccccc2C(F)(F)F)C(C(=O)OC)=C1 | 44% (inactive) |
| COCCN(C(=O)CN1CCc2ccccc2C1)c1c(N)n(Cc2ccccc2)c(=O)[nH]c1=O | 23.7% (inactive) |
| COc1ccc(Br)cc1C1NC(=O)c2c(sc3c2CCN(C)C3)N1 (configuration not stated) | 15% (inactive) |
